Consider 71 molecules from ChEMBL document CHEMBL5308541, “MAIP: An Open-Source Tool to Enrich High-Throughput Screening Output and Identify Novel, Druglike Molecules with Antimalarial Activity” (ACS Med Chem Lett, 2023).

The term % Inhibition denotes the change of the read-out against control, counted positive when it falls.

SMILES strings stand for the structures. Hit rate of the full screen: of about 4,800 compounds, about 420 (8.8%) showed an effect of 50% or more. This excerpt belongs to a sample that is enriched for strong results.

This assay concerns Plasmodium falciparum. Description: Confirmatory screen in NF54 nanoGlo assay, in single point, at 2uM, 72h. The format is functional, Erythrocyte. To be noted: timepoint 72 hour.
On to `O[C@H]1CCN(Cc2cccc(NCc3cn4ccnc4s3)c2)C1`, for which the “% Inhibition” value is given as 38%.
Under `Clc1ccc2[nH]c3c(c2c1)CCCC3NC1CCN(C2CCOC2)CC1` (stereo unspecified) stands 81%.
With `CCN(C)CC1CCN(c2nc(NCCOC)nc(N3CCC(CN(C)CC)C3)n2)C1` (stereo unspecified) the figure was 1%; with `CNc1nc(N[C@H]2CCCN(Cc3ccc(Cl)cc3)C2)nc2c1CCC2`, 79%; with `Cc1cccc(Nc2ccnc(Nc3ccc(N4CCN(C)CC4)cc3)n2)c1`, 93%.
For the molecule `NCCCCc1c(-c2cccnc2)[nH]c2c(Cl)cc(Cl)cc12`, the “% Inhibition” value is given as 55%.
With `CN1CCC(N(C)C[C@H](Nc2ncnc3ccccc23)c2ccccc2)CC1` the figure was 99%.
Turning to `CCCc1cccc(CNC2CCN(C3CCN(C)CC3)CC2)c1`, the “% Inhibition” value is given as 58%.
Under `NC(=O)[C@]1(O)CCN(c2ccnc3ccc(Oc4ccccc4)cc23)C1` stands 29%.
For `Cc1cc(C)c(CN2CCN(C)CC2)cc1CNCCCn1ccnc1C`, the “% Inhibition” value is 38%.
Under `CCN1CCN(c2ccccc2CNCCC2CCN(C)CC2)CC1` stands 18%; under `COc1ccc(-c2cc(C(=O)Nc3ccc(N4CCN5CCCC5C4)cc3)c3c(C)noc3n2)cc1` (stereo unspecified), 41%; under `COc1ccc2cc(-c3cc(N)ccn3)[nH]c2c1`, 55%.
With `Cc1ccc2[nH]cc(-c3cc(N4CCOCC4)nc(N)n3)c2c1` the figure was 57%; with `Cc1cc(N2CC3COCCC3(C(=O)O)C2)nc2ccc(F)cc12` (stereo unspecified), -2%.
In the case of `Cc1nc2ccc(Oc3ccccc3)cc2c(O)c1CN(C)C1CCN(C)CC1`, the “% Inhibition” value is on record as 22%.
With `COCCN1CCC[C@H](CNCc2cnn(-c3ccc4ccccc4c3)c2)C1` the figure was 12%; with `COc1ccc2c(C)cc(NCCCN3CCC[C@H](C(N)=O)C3)nc2c1`, 87%; with `Cc1ccccc1-c1cccc(CNCCCN2CCC[C@H](O)C2)c1`, 12%.
Under `Cc1nc(N2CCN(C)CC2)cc(N2CCN(S(=O)(=O)c3ccccc3C(F)(F)F)CC2)n1` stands 67%; under `Cc1cc(N2CCC(NC3CCCC3Cc3ccc(F)cc3)CC2)nc(N)n1` (stereo unspecified), 96%.
Under `COc1ccc2nc(C)cc(NCc3cccc(NC(=O)c4ccco4)c3)c2c1` stands 96%.
As for `CN1CCC(N2CCC(NC(=O)c3ccc(S(=O)(=O)N(C)C4CCCCC4)cc3)CC2)CC1`, the “% Inhibition” value was 44%.
With `FC(F)(F)c1ccc(N2CCC[C@H](NC3CCN(Cc4ccco4)CC3)C2)nc1` the figure was 21%; with `Brc1ccc2[nH]c3c(c2c1)CCCC3NC1CCc2[nH]cnc2C1` (stereo unspecified), 97%.
With `CN(C)C1(CNc2nc(C(F)(F)F)nc3cc(F)ccc23)CCCCCC1` the figure was 61%; with `CCNc1nc(C)cc(Nc2ccc(NC(=O)Nc3ccc(F)cc3F)cc2)n1`, 98%.
With `Cc1cc(F)ccc1N1CCC(NCCCNc2cccnc2)CC1` the figure was 18%.
With `Cc1ccc2[nH]c(-c3cc4n(n3)CCN(c3ccnc(N)n3)C4)nc2c1C`, the “% Inhibition” value was determined as 89%.
With `Cc1ccc2nc(CCCNC3CCN(c4cc(C)nc(N)n4)CC3)oc2c1` the figure was 29%.
Under `O=C(NCc1ccc(N2CCNCC2)c(F)c1)c1ccc(-c2noc(C(F)(F)F)n2)cc1` stands 57%; under `Cn1cc(-c2cncc(C(=O)NC3CCN(c4cccc(F)c4)CC3)c2)cn1`, 51%; under `Cc1noc(-c2ccnc(NC[C@@H](c3ccccn3)N3CCOCC3)c2)n1`, 93%.
Under `CCc1oc2ccccc2c1CNC[C@H](O)c1ccc(Cl)cc1` stands 99%; under `CCOc1cc(C(=O)NC2CCN(CC3CCCC3)CC2)cc(-c2ccccc2)c1OC`, 95%.
For `Nc1ccnc(-c2cccc3[nH]ccc23)c1`, the “% Inhibition” value is on record as 6%.
Under `CC1CN(c2ccccc2NC(=O)c2ccc(-c3cnco3)cc2)CC(C)O1` (stereo unspecified) stands -6%.
For `COc1cc2nc(-c3ccc(F)c4cccnc34)nc(N)c2cc1OC`, the “% Inhibition” value came to 98%.
For the molecule `CCOc1ccc2nc(N3CCC(N4CCC([C@H](O)c5cccnc5)CC4)CC3)nc(C)c2c1`, the “% Inhibition” value was 29%.
For `Nc1nc(NCC2CCN(CCc3ccccc3)CC2)cc([C@H]2C[C@@H](N)C2)n1`, the “% Inhibition” value is listed as 23%.
On to `CCCN1CCC(N2CC(c3cccnc3)C(c3nc(C4CCCC4)no3)C2)CC1` (stereo unspecified), for which the “% Inhibition” value is given as -2%.
As to `Cc1ccccc1-c1cccc(N2CCC(NCC3CCNCC3)CC2)c1`, the “% Inhibition” value came to 99%.
Under `COCCN1CCC[C@@]2(CCN(c3ccnc4cc(Cl)ccc34)C2)C1` stands 99%.
In the case of `CN(C)C1(CNc2nc(C(F)(F)F)nc3cc4c(cc23)OCO4)CCCCCC1`, the “% Inhibition” value stood at 49%.
With `c1ccc(-c2nc3c(c(NCCNc4ncccn4)n2)CCC3)nc1` the figure was 25%; with `CCN1CCN([C@H]2CCN(c3ccnc4ccncc34)C2)CC1`, 97%; with `COc1ccc(-c2cc(-c3ccccc3O)n([C@@H]3C(=O)Nc4ccc(Br)cc43)n2)cc1`, 31%.
With `Cc1cc(N2CCC(N(C)Cc3cc(-c4ccccc4)n[nH]3)CC2)nc(N)n1` the figure was 21%; with `COc1ccnc(NCCCc2nc(-c3ccncc3)cs2)n1`, 65%.
Under `CN1CCC(N(Cc2ccccc2)C(=O)c2cc3cnccc3[nH]2)CC1` stands 61%.
On to `CN1C(C)(C)CC(NC(=O)c2ccc(-c3cc(-c4cccc(C(F)(F)F)c4)n[nH]3)cc2)CC1(C)C`, for which the “% Inhibition” value was 45%.
Turning to `CCN1CCC(N2CCC(C(=O)NCCc3ccc(OC(F)(F)F)cc3)CC2)CC1`, the “% Inhibition” value is listed as 48%.
Under `Cc1cnccc1NCCNCc1ccc(OC(C)C)c(Cl)c1` stands 73%.
With `CCOc1cccc(N2CCN(C(=O)c3cc(-c4ccc(F)cc4)[nH]n3)CC2)n1` the figure was 32%; with `Nc1cc(N2CCC(c3nc4cc(F)ccc4[nH]3)CC2)nc(N2CCOCC2)n1`, 39%.
Under `Cc1ccccc1CN1CCC(CNc2c3c(nc4ccccc24)CCC3)CC1` stands 95%; under `CC(C)c1ccc(-c2noc(CCN3CCN(CCCN(C)C)CC3)n2)cc1`, 25%.
With `Cc1nc(-c2ccccn2)nc(NC2CCN(CC(F)F)CC2)c1C`, the “% Inhibition” value is 35%.
Regarding `Nc1ccnc2ccc(-c3ccc(C(=O)NCC4CCOCC4)cc3)cc12`, the “% Inhibition” value is reported as 77%.
As to `Cc1ccc2nccc(N3CCC(N4CCC(O)CC4)CC3)c2c1`, the “% Inhibition” value is 10%.
Under `Cc1cc(O)c(Cl)cc1-c1cccc2c(N)ccnc12` stands 91%.
For `C[C@H](Nc1nc(N)c2ccccc2n1)c1cccc(-n2cncn2)c1`, the “% Inhibition” value is on record as 36%.
Under `COC(=O)c1cn(CCNc2ccnc3cc(Cl)ccc23)cc2c(O)nnc1-2` stands 95%.
Under `COc1ccc2nc3cc(Cl)ccc3c(O)c2c1` stands 57%; under `Nc1ccc(-c2cc(OC(F)(F)F)ccc2O)cn1`, 11%; under `CC(C)(C)n1ncc2c(NCc3ccc4cccnc4c3O)ncnc21`, 27%.
Under `Cc1sc2nc(-c3ccccn3)nc(NCCc3nccn3C)c2c1-c1ccccc1` stands 71%.
As to `O=C(CCc1nnc(-c2ccc(-c3ccccc3)cc2)o1)NC[C@@H]1CCCN2CCCC[C@H]12`, the “% Inhibition” value amounted to 56%.
With `CN(C)Cc1cccc(CCNCc2csc(-c3ccc(C(F)(F)F)cc3)n2)c1` the figure was 74%; with `Cn1nnc(C(=O)N2CCCCC23CCCCCC3)n1`, 68%; with `Cc1ccc(-c2cccc3c(C(=O)NCCCN4CCC(N5CCCCC5)CC4)cc(C)nc23)cc1`, 98%.
